Experimental data: publication PMC5540273 (PLoS ONE, 2017)

Assays:
Conditions in all cases: concentration: 1 μM,replicates: in singlicate; n = 1
CDK8 = system: CDK8
CDK9 = system: CDK9
CDKL1 = system: CDKL1
CDKL2 = system: CDKL2
CDKL3 = system: CDKL3
CDKL5 = system: CDKL5
CHEK1 = system: CHEK1
CHEK2 = system: CHEK2
CIT = system: CIT
CLK1 = system: CLK1
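Further: KINOMEscan kinase panel screen.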

Compound	%Inh (CDK8)	%Inh (CDK9)	%Inh (CDKL1)	%Inh (CDKL2)	%Inh (CDKL3)	%Inh (CDKL5)	%Inh (CHEK1)	%Inh (CHEK2)	%Inh (CIT)	%Inh (CLK1)
COc1cccc(C2=C(Nc3cccc(Cl)c3)C(=O)NC2=O)c1 [SB-341556]	0%	0%	18%	12%	0%	0%	14%	0%	0%	69%
CC(C(=O)NC1CCN(c2ccnc(Nc3ccc(F)cc3)n2)C1)c1ccc(Cl)cc1 (centres unmarked) [GSK1379713]	23%	0%	0%	1%	0%	0%	15%	0%	28%	15%
CS(=O)(=O)Nc1ccc(-c2ccnc3[nH]ccc23)cc1 [GSK993273]	18%	0%	0%	19%	0%	0%	0%	0%	57%	96.7%
Cl.Cl.NC[C@H](CC1CCCCC1)NC(=O)c1ccc(-c2ccnc3[nH]ccc23)s1 [GSK1581428]	11%	39%	23%	51%	89%	44%	96.8%	27%	99%	85%
Cc1nnc(-c2ccc3occ(-c4ccc(S(C)=O)cc4)c3n2)o1 (centres unmarked)	0%	0%	24%	0%	0%	0%	0%	1%	0%	0%
CSc1nccc(-c2c(-c3ccc(F)cc3)ncn2CCCN2CCOCC2)n1.Cl [SB-217146]	1%	0%	36%	10%	0%	11%	0%	0%	0%	0%
CNC(=O)c1ccccc1Nc1nc(Nc2cccc(CS(C)(=O)=O)c2)ncc1C.O=CO [GSK1520489]	4%	0%	28%	52%	0%	0%	16%	86%	45%	99.3%
Cc1cccc(-c2nc(Nc3ccncc3)c3sccc3n2)n1 [GW869641]	8%	11%	22%	0%	15%	31%	0%	0%	96.6%	4%
O=C(Nc1cccc(C(F)(F)F)c1)c1cccc(Oc2ccc3nccn3n2)c1	0%	0%	14%	18%	0%	3%	0%	0%	13%	7%
COc1cccc(OC)c1C(=O)Nc1cccc(-c2nn3ccccc3c2-c2ccnc(Nc3cccc(F)c3)n2)c1 [GSK361065]	0%	0%	15%	6%	3%	0%	13%	0%	36%	21%
CCCC(=O)Nc1n[nH]c2ncccc12 [SB-601436]	0%	0%	0%	0%	0%	0%	0%	0%	0%	2%
CN(c1ccc2c(c1)nc(NCc1ccc(F)cc1)n2C)c1ccnc(Nc2ccc(CS(C)(=O)=O)cc2)n1.Cl [GW813244]	2%	57%	30%	40%	20%	0%	0%	0%	86%	13%
O=C(Nc1ccc(Oc2ccc3nc(NC(=O)C4CC4)cn3n2)c(F)c1)c1cccn(-c2ccccc2)c1=O	63%	6%	45%	74%	25%	0%	0%	0%	30%	1%
CCN1CCN(CCCC(=O)Nc2n[nH]c3nc(-c4ccc(O)cc4)c(Br)cc23)CC1 [SB-731579]	14%	0%	23%	73%	2%	86%	0%	15%	63%	47%
C[C@@H]1CNc2c(sc3ccc4nc(-c5ccc(O)cc5)ccc4c23)C(=O)N1	63%	67%	15%	0%	5%	0%	0%	54%	54%	97.3%
COc1cc2ncn(-c3cc(OCC4CCCCC4)c(C(N)=O)s3)c2cc1OC [GSK204559]	5%	0%	0%	1%	0%	0%	0%	0%	10%	35%
O=C(Nc1cccc(Oc2ccc3nccn3n2)c1)Nc1cccc(C(F)(F)F)c1	90.9%	0%	0%	62%	0%	4%	0%	0%	99.9%	31%
CN(c1ccccc1CNc1nc(Nc2ccc3c(c2)CC(=O)N3)ncc1C(F)(F)F)S(C)(=O)=O	0%	40%	13%	8%	0%	0%	0%	0%	10%	95%
NC(=O)c1ccc(-c2cc3ncnc(SCC(=O)O)c3s2)cc1	0%	72%	7%	0%	0%	0%	0%	0%	3%	82%
COc1cccc(CNC(=O)NC2CCN(c3ccnc(Nc4cc(OC)c(OC)c(OC)c4)n3)C2)c1 (centres unmarked) [GSK1379765]	29%	0%	13%	22%	0%	0%	0%	14%	28%	21%
COC(=O)c1cccc(NC(=O)NC2CCN(c3ccnc(Nc4cc(OC)c(OC)c(OC)c4)n3)C2)c1 (centres unmarked) [GSK1379767]	56%	1%	14%	67%	0%	0%	0%	58%	10%	0%
CCn1c(-c2nonc2N)nc2cncc(Br)c21 [SB-738004]	50%	4%	2%	0%	0%	0%	0%	41%	0%	22%

Compound	%Inh (CDK8)	%Inh (CDK9)	%Inh (CDKL1)	%Inh (CDKL2)	%Inh (CDKL3)	%Inh (CDKL5)	%Inh (CHEK1)	%Inh (CHEK2)	%Inh (CIT)	%Inh (CLK1)
O=C(NOCC1CC1)c1cc(Br)c(F)c(F)c1Nc1ccc(I)cc1Cl	0%	0%	8%	0%	0%	0%	0%	0%	0%	0%
Cn1ccc2ncnc(Oc3ccc(NC(=O)Nc4cccc(C(F)(F)F)c4)c(F)c3)c21	100%	24%	62%	45%	7%	0%	0%	1%	78%	13%
OCCn1cc(-c2cnc3nnn(Cc4ccc5ncccc5c4)c3n2)cn1	0%	8%	0%	0%	10%	0%	0%	6%	0%	16%
Cc1ccc(C(=O)Nc2ccc(Oc3ccc4nc(NC(=O)C5CC5)cn4c3)c(F)c2)c(=O)n1-c1ccccc1	87%	0%	41%	99.6%	0%	0%	0%	0%	36%	0%
C[C@@H](Oc1cc(-n2cnc3cc(-c4ccncc4)ccc32)sc1C(N)=O)c1ccccc1Cl [GSK479719]	12%	4%	21%	33%	0%	0%	4%	0%	24%	73%
CC(=O)Nc1nc2cnc(Nc3cc(NC(=O)c4cccc(CC(C)(C)C#N)c4)ccc3C)nc2s1	67%	10%	50%	99.5%	41%	0%	0%	28%	68%	0%
Cc1ccc(Nc2ccnc(Nc3ccc4c(c3)CS(=O)(=O)C4)n2)cc1O.Cl [GW579362]	38%	37%	36%	41%	0%	0%	0%	14%	69%	81%
Cc1ccn2nc(-c3ccc(F)cc3)c(-c3ccncc3)c2c1.Cl [GW457859]	12%	0%	23%	28%	0%	0%	0%	43%	100%	22%
Cl.c1ccc(Oc2ccc(Nc3ccnc4cc(-c5ccc(CN6CCNCC6)o5)ccc34)cc2)nc1 [GW567142]	0%	0%	0%	0%	0%	0%	5%	82%	9%	25%
CCn1c(-c2nonc2N)nc2cncc(CNC3CCNCC3)c21.Cl [SB-747651]	24%	0%	0%	20%	0%	0%	48%	0%	24%	31%
CCOC(=O)N1CCC(n2cnc(-c3ccc(F)cc3)c2-c2ccnc(N)n2)CC1 [SB-219952]	22%	0%	7%	0%	30%	13%	0%	2%	41%	0%
Cc1ccc(CC(=O)N2CCc3cc(-c4cn(C)c5ncnc(N)c45)ccc32)cc1 [GSK2634758]	83%	0%	8%	0%	0%	0%	1%	17%	19%	13%
NC(=O)Nc1sc(-c2ccc(F)cc2)cc1C(N)=O [GW789449]	46%	0%	27%	17%	10%	0%	0%	69%	27%	9%
COc1cc2nccc(Nc3ccc(Oc4ccccc4)cc3)c2cc1OC.Cl [GI261656]	38%	0%	0%	10%	0%	0%	0%	67%	0%	19%
C[C@@H](Oc1cc(-n2cnc3ccc(-c4ccncc4)cc32)sc1C(N)=O)c1ccccc1Cl [GSK483724]	57%	3%	16%	78%	32%	0%	0%	0%	98.8%	98.2%
Cc1n[nH]c2cc(Nc3ccnc(Nc4cccc(CN5CCOCC5)c4)n3)ccc12 [GW682569]	35%	4%	2%	17%	0%	0%	0%	27%	35%	29%
CCNCC(Cc1ccccc1)NC(=O)c1cc(Br)c(-c2ccnc3[nH]ccc23)s1.Cl.Cl (centres unmarked) [GSK1383280]	0%	19%	17%	0%	0%	0%	20%	42%	73%	59%
Cn1ccc2ncnc(Oc3ccc(NC(=O)Nc4ccnc(C(F)(F)F)c4)c(Cl)c3)c21	95.5%	0%	34%	3%	0%	19%	0%	2%	18%	0%
C[C@@H](Oc1cc(-n2cnc3cc(-c4cnn(C)c4)ccc32)sc1C(N)=O)c1ccccc1Cl [GSK580432]	17%	5%	20%	22%	0%	0%	32%	0%	32%	59%
N#Cc1cccc(C(=O)NC2CCN(c3ccnc(Nc4ccc(F)cc4)n3)C2)c1 (centres unmarked) [GSK1379708]	19%	0%	8%	17%	0%	6%	0%	0%	11%	14%
c1ccc(Oc2ccc(Nc3ccnc4ccc(-c5ccccn5)cc34)cc2)cc1 [GW407034]	0%	0%	9%	16%	0%	14%	26%	0%	4%	14%
O=C(Nc1ccccc1)c1cccc(Oc2ccc3nccn3n2)c1	0%	94.6%	0%	20%	0%	0%	0%	0%	32%	0%
